AMA1 RON2 block: inhibitors of Plasmodium falciparum AMA1-RON2 interaction | AlphaScreen AMA1-biotinylated RON2 peptide binding | Potency, µM (doses to about 58.2 µM), hits mostly inhibitors | 360,000 tested, 0.2% active | AID 720542; further: nearly all actives have a fitted effect of over 45% in size
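AMA1 (3D7) with his tag at 25 nM final met compounds first, then biotinylated RON2 peptide at 25 nM; detection used donor plus acceptor beads, 10 µg/mL apiece, read by AlphaScreen after 30 min at room temperature.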
LmPK inh: LmPK (Leishmania mexicana) enzyme inhibition. purified LmPK, Kinase-Glo ATP luminescence, 1 h. Potency, µM (series often up to 57.5 µM), most hits filed as inhibitors. 290,000 tested, 0.37% active. AID 1721
Target sequence (Q27686 whole entry, looked up): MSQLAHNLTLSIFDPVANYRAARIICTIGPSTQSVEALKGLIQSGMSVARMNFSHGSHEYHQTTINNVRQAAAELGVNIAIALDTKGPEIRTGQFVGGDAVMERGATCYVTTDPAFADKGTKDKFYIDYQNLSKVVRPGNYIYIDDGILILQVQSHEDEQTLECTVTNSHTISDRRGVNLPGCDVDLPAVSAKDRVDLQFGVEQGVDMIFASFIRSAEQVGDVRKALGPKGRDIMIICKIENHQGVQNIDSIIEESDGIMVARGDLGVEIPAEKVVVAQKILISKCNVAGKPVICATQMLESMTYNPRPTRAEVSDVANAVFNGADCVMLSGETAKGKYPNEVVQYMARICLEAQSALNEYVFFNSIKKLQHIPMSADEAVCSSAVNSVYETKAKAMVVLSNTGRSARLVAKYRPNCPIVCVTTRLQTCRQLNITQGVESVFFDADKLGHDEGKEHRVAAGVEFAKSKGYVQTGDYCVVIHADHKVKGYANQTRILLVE
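Screened at intermediate enzyme activity to detect both inhibitors and activators: LmPK at 0.1 nM, with a 0.5 nM enzyme column as activation reference. PEP 0.5 mM, ADP 0.1 mM; ATP detected by luminescence after 1 h.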
RE007 growth inh: less growth of the S. pombe RE007 Vpr strain. 360,000 tested, 0.21% active. AID 651644. S. pombe RE007 Vpr strain, BacTiter-Glo ATP luminescence, 24 h. Potency, µM (top dose mostly 92.2 µM), most hits filed as inhibitors; active means well fitted falling curve with a large enough effect; inconclusive means small, poorly fitted or top-dose-only effect; inactive means no such curve, though single readings can be large or run the other way; further: nearly all actives have a fitted effect of over 50% in size
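Fission yeast RE007 carrying one integrated HIV-1 vpr copy, seeded at OD 0.01 in PMG+AL medium with 23 nL pinned compound. Grown 24 h at 30 degrees; viability read by BacTiter-Glo luminescence after 5 min.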
VACV Venus inh: inhibitors of vaccinia virus (Venus reporter); 330,000 tested, 0.46% active; AID 720580; Potency, µM (doses to about 36.5 µM), most hits filed as inhibitors; Vaccinia virus Venus reporter expression, fluorescence; calls by dose curve; tested in A549 cells; further: nearly all actives have a fitted effect of over 30% in size
Vaccinia mCherry: vaccinia inhibition (mCherry reporter); 310,000 tested, 0.63% active; Vaccinia virus mCherry reporter infection, fluorescence; Potency, µM (top dose mostly 36.5 µM), most hits filed as inhibitors; calls by dose curve; tested in A549 cells; further: nearly all actives have a fitted effect of over 35% in size
TbPYK inhibitor: T. brucei pyruvate kinase inhibition. Q57TT1. TbPYK enzyme, Kinase-Glo Plus ATP luminescence, 45 min. Potency, µM (titrated, usually from 76.8 µM), actives largely listed as inhibitors. 410,000 tested, 0.12% active. AID 624173; further: nearly all actives have a fitted effect of over 50% in size
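Luminescent Kinase-Glo Plus end-point after 45 min room-temperature reaction of T. brucei pyruvate kinase started with 130 uM ADP (final). Buffer TEA 50 mM pH 7.2 with KCl, MgCl2, BSA, Tween-20; titration-based qHTS with fitted concentration-effect curves.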
Hits are given with their value; [ ] = dose if it differs, or a comment. The list is not random: actives were taken first. Their share in the collection is about 1.3%. Unless noted, the call rests on the fitted dose curve; in most records, active means well fitted curve in the direction sought with a large enough effect; inconclusive means small, poorly fitted or top-dose-only effect, or another doubt; inactive means no such curve, though single readings can be large; an effect the other way counts as inactive or inconclusive.

COc1ccc(C(=O)/C=C/c2ccc3c(c2)OCCO3)cc1 was read as AMA1 RON2 block inactive, LmPK inh inactive, RE007 growth inh inactive, VACV Venus inh inactive, Vaccinia mCherry inactive and TbPYK inhibitor inactive.
Screening COc1ccc(CN2CCOc3c(cc(-c4cccc(OC)n4)cc3OC)C2)c(O)c1 returned VACV Venus inh inactive and Vaccinia mCherry inactive.
Cc1cccc(C(=O)N2CCOc3ccc(CN(C)Cc4cc(C5CC5)n[nH]4)cc3C2)n1 was read as VACV Venus inh inactive and Vaccinia mCherry inactive.
Screening O=Nc1c(-c2ccccc2)cc2ccccn12 returned AMA1 RON2 block inactive, LmPK inh inactive, RE007 growth inh 13µM and TbPYK inhibitor inactive.
Cc1nc([N+](=O)[O-])c(C(=O)OCc2ccccc2Br)n1C was read as AMA1 RON2 block inactive, LmPK inh inactive, RE007 growth inh inactive, VACV Venus inh inactive, Vaccinia mCherry inactive and TbPYK inhibitor inactive.
`O=C(O)c1ccccc1-c1ccc(C(F)(F)F)cc1` gave TbPYK inhibitor inactive.
For O=C(/C=C/c1cccc(Cl)c1)c1ccc([N+](=O)[O-])o1 the results were AMA1 RON2 block inactive, RE007 growth inh 11µM, VACV Venus inh 10µM, Vaccinia mCherry 10µM and TbPYK inhibitor inactive.
For COc1ccc(N=c2cc(-c3ccc(OC)cc3)oc3ccccc23)cc1 the results were AMA1 RON2 block 13µM, LmPK inh inactive, RE007 growth inh inactive, VACV Venus inh inactive, Vaccinia mCherry inactive and TbPYK inhibitor inactive.
COc1cccc(CNc2ccc(N3CCCCC3)cc2)c1OC was read as AMA1 RON2 block 35.5µM, LmPK inh inactive, RE007 growth inh inactive, VACV Venus inh inactive and TbPYK inhibitor inactive.
`O=C(NC1(Cc2ccccc2)CCN(Cc2ccc(-c3ccccc3)cc2)C1=O)c1ccccc1` (centres undefined) gave AMA1 RON2 block inactive, RE007 growth inh inactive, VACV Venus inh inconclusive, Vaccinia mCherry 11µM and TbPYK inhibitor inactive.
`c1ccc(-c2sc3ccccc3c2-c2ccc(OCCN3CCCC3)cc2)cc1` gave AMA1 RON2 block inactive, RE007 growth inh inactive, VACV Venus inh 14µM, Vaccinia mCherry inconclusive and TbPYK inhibitor inactive.
For O=C(O)CCNc1ccc(NCCC(=O)O)c2c1C(=O)c1ccccc1C2=O the results were AMA1 RON2 block 16µM, LmPK inh inconclusive, VACV Venus inh inactive, Vaccinia mCherry inactive and TbPYK inhibitor inconclusive.
CC(C)(C)C(=O)Nc1ccc(C(=O)N/N=C/c2ccccc2OC(=O)c2ccccc2)cc1 was read as AMA1 RON2 block inactive, LmPK inh inactive, RE007 growth inh inactive, VACV Venus inh inconclusive and TbPYK inhibitor inactive.
Screening COc1ccc(-c2nnc(SCC(=O)N3CCCC3)o2)cc1 returned AMA1 RON2 block inactive, LmPK inh inactive, RE007 growth inh inactive, VACV Venus inh inactive, Vaccinia mCherry inactive and TbPYK inhibitor inactive.
Screening O=c1c2cc([N+](=O)[O-])ccc2sn1-c1ccccc1 returned AMA1 RON2 block inactive, RE007 growth inh 5.6µM, VACV Venus inh inactive, Vaccinia mCherry inactive and TbPYK inhibitor 4.5µM.
For O=C(O)c1cccnc1SC1CC(=O)N(c2ccccc2)C1=O (centres undefined) the results were AMA1 RON2 block inactive, LmPK inh inactive, RE007 growth inh inactive, VACV Venus inh inactive[7.34 µM], Vaccinia mCherry inactive[7.34 µM] and TbPYK inhibitor inactive.
Screening Nc1cc(Cl)nc(N/N=C/c2c(O)ccc3ccccc23)n1 returned AMA1 RON2 block inactive, LmPK inh inactive, RE007 growth inh inactive, VACV Venus inh inconclusive, Vaccinia mCherry 28µM and TbPYK inhibitor inactive.
COC(=O)c1ccc2nc(-c3ccco3)c(Cc3ccc(OC)cc3C)n2c1 was read as AMA1 RON2 block inconclusive, RE007 growth inh inactive, VACV Venus inh inactive, Vaccinia mCherry inactive and TbPYK inhibitor 14.1µM.
For Cc1cccc(NCCC(=O)c2ccc([N+](=O)[O-])cc2)c1C the results were AMA1 RON2 block inactive, LmPK inh inactive, RE007 growth inh 35µM, VACV Venus inh inactive, Vaccinia mCherry inconclusive and TbPYK inhibitor inactive.
For COc1ccc(-c2ccnc(-n3ncc(C(=O)NC(C)(C)CO)c3C3CC3)n2)cc1F the results were VACV Venus inh inactive and Vaccinia mCherry inactive.
COC(=O)C1C(O)CC[C@@H]2CN3CCc4c([nH]c5ccccc45)C3C[C@@H]12 (some centres undefined) was read as VACV Venus inh inactive and Vaccinia mCherry inactive.
Cc1nc([N+](=O)[O-])c(Br)n1CC(=O)c1ccccc1 was read as AMA1 RON2 block inactive, LmPK inh inactive, RE007 growth inh inactive, VACV Venus inh 2.2µM and TbPYK inhibitor inactive.
`O=C(CCCN1C(=O)/C(=C/c2ccccc2Cl)SC1=S)NNC(=O)c1ccccc1Cl` gave AMA1 RON2 block inactive[2.32 µM], LmPK inh inactive, RE007 growth inh inactive, VACV Venus inh inconclusive, Vaccinia mCherry 11µM and TbPYK inhibitor inactive.
Clc1ccc2c(SCC3CO3)c3ccccc3nc2c1 (centres undefined) was read as AMA1 RON2 block inactive, RE007 growth inh 1µM, VACV Venus inh inconclusive, Vaccinia mCherry inactive and TbPYK inhibitor inactive.
For CCCCn1c(CCn2nc(C)c(Br)c2C)n[nH]c1=S the results were AMA1 RON2 block inactive, LmPK inh 17.8µM, RE007 growth inh inactive and TbPYK inhibitor inconclusive.
COC(=O)C1CCN(Cc2ccc3c(c2)CN(C(=O)c2ccc(-n4cnnn4)cc2)CCO3)CC1 was read as VACV Venus inh inactive and Vaccinia mCherry inactive.
CCc1nc2cc(C(=O)N3CCC[C@H]3CO)cc(NC(=O)c3ccccc3OC)c2n1C was read as VACV Venus inh inactive and Vaccinia mCherry inactive.
Cc1ccc(NC(=O)COC(=O)/C=C/c2cccs2)cc1 was read as AMA1 RON2 block inactive, LmPK inh inactive, RE007 growth inh inactive, VACV Venus inh inactive, Vaccinia mCherry inactive and TbPYK inhibitor inactive.
Cc1nc(NCc2c(F)cccc2F)sc1-c1ccn(CCN2CCOCC2)n1 was read as VACV Venus inh inactive and Vaccinia mCherry inactive.
`COc1ccccc1-c1ccc(C(=O)N(C)CC2COCCO2)c(N2CCN(c3ccccc3F)CC2)n1` (centres undefined) gave VACV Venus inh inactive and Vaccinia mCherry inactive.
`FC(F)(F)c1ccc(Cl)c(-n2c(Cc3cccs3)n[nH]c2=S)c1` gave AMA1 RON2 block inactive, LmPK inh 8.91µM, RE007 growth inh inactive and TbPYK inhibitor inconclusive.
